# Source: ChEMBL document CHEMBL3433997, “St. Jude Leishmania screening dataset” (2016)
# Key:
# Type in all cases: functional
# [1] = biological target: Solute carrier family 2, facilitated glucose transporter member 1 (Homo sapiens) (UniProt P11166); experiment: ST_JUDE_LEISH: Cytotoxicity at 2uM final concentration against transgenic Leishmania Mexicana promastigotes LmGLUT1 that are glucose transport deficient and complemented with the human glucose transporter GLUT1. Activity is measured by DNA content using SYBR green in vitro
# [2] = biological target: Hexose transporter 1 (Plasmodium falciparum) (UniProt O97467); experiment: ST_JUDE_LEISH: Cytotoxicity at 2uM final concentration against transgenic Leishmania Mexicana promastigotes LmPfHT that are glucose transport deficient and complemented with the Plasmodium falciparum hexose transporter. Activity is measured by DNA content using SYBR green in vitro
# [3] = biological target: Glucose transporter (Leishmania mexicana) (UniProt O61059); experiment: ST_JUDE_LEISH: Cytotoxicity at 2uM final concentration against transgenic Leishmania Mexicana promastigotes LmGT2 that are glucose transport deficient and complemented with the L. Mexicana glucose transporter 2. Activity is measured by DNA content using SYBR green in vitro
# Solute carrier family 2, facilitated glucose transporter member 1 (Homo sapiens), sequence (P11166 whole entry): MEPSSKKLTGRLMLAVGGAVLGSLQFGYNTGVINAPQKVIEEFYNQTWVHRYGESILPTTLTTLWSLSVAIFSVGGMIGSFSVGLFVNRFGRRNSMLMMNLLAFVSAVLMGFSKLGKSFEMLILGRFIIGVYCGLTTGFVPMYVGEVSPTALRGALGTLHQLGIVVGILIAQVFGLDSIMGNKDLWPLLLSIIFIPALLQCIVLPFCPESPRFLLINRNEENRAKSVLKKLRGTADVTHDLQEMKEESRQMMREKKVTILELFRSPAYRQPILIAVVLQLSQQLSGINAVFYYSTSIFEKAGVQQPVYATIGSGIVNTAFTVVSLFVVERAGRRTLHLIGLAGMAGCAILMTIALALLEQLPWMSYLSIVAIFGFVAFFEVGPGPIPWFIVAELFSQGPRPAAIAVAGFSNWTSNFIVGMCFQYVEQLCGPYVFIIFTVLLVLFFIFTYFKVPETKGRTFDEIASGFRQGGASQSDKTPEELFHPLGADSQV
SMILES,inhibition [1],inhibition [2],inhibition [3]
N=C(N)NC(=O)Nc1cc(Br)c(Br)c(Br)c1,3.42%,3.17%,1.74%
CN1CCCc2cc(NC(=O)c3cc(-c4ccc(Cl)cc4)cs3)ccc2C1,2.24%,0.77%,1.79%
COc1ccc(O)c(-c2sc(N=C(N)N)nc2-c2ccccc2)c1,1.77%,2.67%,3.42%
N#Cc1ccc2c(c1)CN(CCC1CCC(NC(=O)c3cc4cc(OC(F)(F)F)ccc4[nH]3)CC1)CC2 (stereo unspecified),3.11%,2.72%,0.85%
Cc1cccc2nc(-c3cccc(-c4cccc(NC(=O)Nc5ccccc5)c4)c3)[nH]c12,3.85%,3.36%,3.26%
CNCCNCc1cccc(-c2ccc(-c3nc4cc(C(F)(F)F)ccc4[nH]3)cc2)c1,0.41%,2.51%,2.03%
COc1ccccc1C1CCN(CCN2CCC(NC(=O)c3ccc(-c4ccc(C#N)cc4)cc3)CC2)CC1,-0.2%,2.09%,1.89%
FC(F)(F)c1cccc(CCNc2nccc(NCc3ccccc3Cl)n2)c1,5.73%,4.26%,0.1%
CCOC(=O)c1ccc(NC(=O)Nc2ccc(-c3ccc(-c4nc5ccccc5[nH]4)cc3)cc2)cc1,3.64%,3.36%,3.8%
O=C(/C=C/c1ccc(Cl)c(Cl)c1)NC1CCC(CN2CCC(c3nc4cc(O)ccc4[nH]3)CC2)CC1 (stereo unspecified),2.81%,3.99%,2.71%
COc1ccc(-c2cnc3ccc(NCCCO)nn23)cc1OC,-0.63%,0.58%,1.14%
CCCn1c(Sc2ccc(C#N)c([N+](=O)[O-])c2)nnc1-c1ccc(Cl)cc1,2.12%,3.28%,2.23%
